# Experimental data published in the supplement of paper PMC8728848.
# About 410 targets per protein were measured; listed, in parts, are those with the strongest signals and a random draw of the rest.
# B1: GNL (Galanthus nivalis) (protein)
# chain: MGHHHHHHHHYGTLENGHWLMVGMSIFSKDRTVELRMQDDGKLAIYYNDHCAWQSTAQQVNNAKGAVMQGDGNFCIYDKNGKATWHTNTAAPSGDSHTFVSVQDDGNLVLYKNNGATPIWSSKSNK
# How the values were obtained:
# Experiment in all cases: glycan array binding signal (z-score within array); higher = stronger binding
# Details in all cases: glycan notation: IUPAC condensed, linker removed
# [1] = molecular target: Glc(a1-6)Glc(a1-6)Glc(a1-6)Glc
# How it was run: (§1)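 Columns mapping to the same glycan were averaged after glycan names were converted to IUPAC-condensed notation. The data come from 3228 arrays in the Consortium for Functional Glycomics database, limited to those with an available protein sequence. Binding is reported as a within-array Z-score averaged across arrays of one protein sequence and across linkers.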
# [2] = molecular target: GlcNAc(a1-4)Gal(b1-4)GlcNAc
# How it was run: as §1
# [3] = molecular target: GlcNAc(a1-4)Gal(b1-4)GlcNAc(b1-3)Gal(b1-4)[Fuc(a1-3)]GlcNAc(b1-3)Gal(b1-4)[Fuc(a1-3)]GlcNAc
# How it was run: as §1
# [4] = molecular target: GlcNAc(b1-2)Man(a1-3)[GlcNAc(b1-2)Man(a1-6)]Man(b1-4)GlcNAc(b1-4)GlcNAc
# How it was run: as §1
# [5] = molecular target: GlcNAc(b1-2)[GlcNAc(b1-4)]Man(a1-3)[GlcNAc(b1-4)][GlcNAc(b1-2)[GlcNAc(b1-6)]Man(a1-6)]Man(b1-4)GlcNAc(b1-4)GlcNAc
# How it was run: as §1
# [6] = molecular target: GlcNAc(b1-3)Gal(b1-4)GlcNAc
# How it was run: as §1
# [7] = molecular target: GlcNAc(b1-3)Gal(b1-4)GlcNAc(b1-2)Man(a1-3)[GlcNAc(b1-3)Gal(b1-4)GlcNAc(b1-2)Man(a1-6)]Man(b1-4)GlcNAc(b1-4)GlcNAc
# How it was run: as §1
# [8] = molecular target: GlcNAc(b1-3)Gal(b1-4)GlcNAc(b1-3)GalNAc
# How it was run: as §1
# [9] = molecular target: GlcNAc(b1-3)Gal(b1-4)GlcNAc(b1-6)[GlcNAc(b1-3)]Gal(b1-4)GlcNAc
# How it was run: as §1
# [10] = molecular target: GlcNAc(b1-4)GlcNAc(b1-4)GlcNAc(b1-4)GlcNAc(b1-4)GlcNAc(b1-4)GlcNAc
# How it was run: as §1
# [11] = molecular target: GlcNAc6S(b1-3)Gal(b1-4)GlcNAc
# How it was run: as §1
# [12] = molecular target: Man(a1-2)Man(a1-3)Man
# How it was run: as §1
# [13] = molecular target: Man(a1-3)[Man(a1-6)]Man(a1-6)[Man(a1-3)]Man(b1-4)GlcNAc(b1-4)GlcNAc
# How it was run: as §1
# [14] = molecular target: Neu5Ac(a2-3)Gal(b1-3)GlcNAc(b1-2)Man
# How it was run: as §1
# [15] = molecular target: Neu5Ac(a2-3)Gal(b1-3)GlcNAc(b1-2)Man(a1-3)[GlcNAc(b1-4)][Neu5Ac(a2-3)Gal(b1-3)GlcNAc(b1-2)Man(a1-6)]Man(b1-4)GlcNAc(b1-4)GlcNAc
# How it was run: as §1
# [16] = molecular target: Neu5Ac(a2-3)Gal(b1-3)GlcNAc(b1-3)Gal(b1-3)GlcNAc
# How it was run: as §1
# [17] = molecular target: Neu5Ac(a2-3)Gal(b1-3)[Fuc(a1-4)]GlcNAc(b1-3)Gal(b1-4)[Fuc(a1-3)]GlcNAc
# How it was run: as §1
# [18] = molecular target: Neu5Ac(a2-3)Gal(b1-3)[Neu5Ac(a2-6)]GlcNAc(b1-3)[Fuc(a1-3)[Gal(b1-4)]GlcNAc(b1-6)]Gal(b1-4)Glc
# How it was run: as §1
# [19] = molecular target: Neu5Ac(a2-3)Gal(b1-3)]Neu5Ac(a2-3)Gal(b1-4)]GlcNAc
# How it was run: as §1
# [20] = molecular target: Neu5Ac(a2-3)Gal(b1-4)GlcNAc(b1-2)Man(a1-3)[GlcNAc(b1-4)][Neu5Ac(a2-3)Gal(b1-4)GlcNAc(b1-2)Man(a1-6)]Man(b1-4)GlcNAc(b1-4)GlcNAc
# How it was run: as §1
# [21] = molecular target: Neu5Ac(a2-3)Gal(b1-4)GlcNAc(b1-2)[Neu5Ac(a2-3)Gal(b1-4)GlcNAc(b1-6)]Man(a1-6)[Neu5Ac(a2-3)Gal(b1-4)GlcNAc(b1-2)Man(a1-3)]Man(b1-4)GlcNAc(b1-4)GlcNAc
# How it was run: as §1
# [22] = molecular target: Neu5Ac(a2-3)Gal(b1-4)GlcNAc(b1-6)[Neu5Ac(a2-3)Gal(b1-3)]GalNAc
# How it was run: as §1
# [23] = molecular target: Neu5Ac(a2-3)Gal(b1-4)[Fuc(a1-3)]GlcNAc(b1-2)Man
# How it was run: as §1
# [24] = molecular target: Neu5Ac(a2-3)GalNAc
# How it was run: as §1
# [25] = molecular target: Neu5Ac(a2-6)Gal(b1-4)GlcNAc(b1-2)Man(a1-3)[Man(a1-6)]Man(b1-4)GlcNAc(b1-4)GlcNAc
# How it was run: as §1
# [26] = molecular target: Neu5Ac(a2-6)Gal(b1-4)GlcNAc(b1-2)Man(a1-6)[GlcNAc(b1-2)Man(a1-3)]Man(b1-4)GlcNAc(b1-4)GlcNAc
# How it was run: as §1
# [27] = molecular target: Neu5Ac(a2-6)Gal(b1-4)GlcNAc(b1-3)Gal(b1-4)GlcNAc(b1-6)[Gal(b1-3)]GalNAc
# How it was run: as §1
# [28] = molecular target: Neu5Ac(a2-6)Gal(b1-4)GlcNAc(b1-6)GalNAc
# How it was run: as §1
# [29] = molecular target: Neu5Ac(a2-6)Gal(b1-4)GlcNAc(b1-6)[Gal(b1-3)]GalNAc
# How it was run: as §1
# [30] = molecular target: Neu5Ac(a2-8)Neu5Ac
# How it was run: as §1
# [31] = molecular target: Neu5Ac(a2-8)Neu5Ac(a2-3)Gal(b1-3)GalNAc(b1-4)[Neu5Ac(a2-3)]Gal(b1-4)Glc
# How it was run: as §1
# [32] = molecular target: Neu5Gc(a2-8)Neu5Gc(a2-6)Gal(b1-4)GlcNAc
# How it was run: as §1
binder,measurement,setting,value
B1,glycan array binding signal (z-score),[1],-0.121
same,glycan array binding signal (z-score),[2],-0.25
same,glycan array binding signal (z-score),[3],-0.175
same,glycan array binding signal (z-score),[4],8.74
same,glycan array binding signal (z-score),[5],-0.284
same,glycan array binding signal (z-score),[6],-0.226
same,glycan array binding signal (z-score),[7],0.679
same,glycan array binding signal (z-score),[8],-0.013
same,glycan array binding signal (z-score),[9],-0.255
same,glycan array binding signal (z-score),[10],-0.24
same,glycan array binding signal (z-score),[11],-0.28
same,glycan array binding signal (z-score),[12],-0.18
same,glycan array binding signal (z-score),[13],-0.2
same,glycan array binding signal (z-score),[14],-0.208
same,glycan array binding signal (z-score),[15],-0.228
same,glycan array binding signal (z-score),[16],-0.212
same,glycan array binding signal (z-score),[17],-0.191
same,glycan array binding signal (z-score),[18],-0.137
same,glycan array binding signal (z-score),[19],-0.172
same,glycan array binding signal (z-score),[20],-0.295
same,glycan array binding signal (z-score),[21],-0.159
same,glycan array binding signal (z-score),[22],-0.286
same,glycan array binding signal (z-score),[23],-0.295
same,glycan array binding signal (z-score),[24],-0.251
same,glycan array binding signal (z-score),[25],5.43
same,glycan array binding signal (z-score),[26],5.03
same,glycan array binding signal (z-score),[27],-0.216
same,glycan array binding signal (z-score),[28],-0.235
same,glycan array binding signal (z-score),[29],-0.133
same,glycan array binding signal (z-score),[30],-0.189
same,glycan array binding signal (z-score),[31],-0.285
same,glycan array binding signal (z-score),[32],-0.194
